Rows were chosen to be rich in hits. Some 19% of all compounds tested hit in one or more screens of this group.
DT40 TDP1 CPT = qHTS for Inhibitors of human tyrosyl-DNA phosphodiesterase 1 (TDP1): qHTS in cells in presence of CPT; chicken DT40 Tdp1-/-;hTDP1 cells + 20 nM CPT, ATP luminescence, 48 h; Potency, µM (titrated, usually from 46.2 µM), usual class: inhibitors; 420,000 tested, 12% active; AID 686979, 2013; also: nearly all actives have a fitted effect of over 55% in size
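Chicken DT40 Tdp1-/- cells complemented with human TDP1, 400 cells/well, exposed to compounds plus 20 nM camptothecin for at least 48 h at 37 C; viability read as ATP content by CellTiter-Glo luminescence.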
ELG1 repair inh = qHTS screen for small molecules that inhibit ELG1-dependent DNA repair in human embryonic kidney (HEK293T) cells expressing luciferase-tagged ELG1. HEK293T ELG1-luciferase reporter, luminescence, 16 h; DNA damage induced by 5-fluorouridine. Potency, µM (series often up to 46.1 µM), hits mostly inhibitors. 330,000 tested, 2.3% active. AID 504467, 2011; also: nearly all actives have a fitted effect of over 55% in size
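Luminescence from the luciferase reporter, measured 30 min after ONE-Glo reagent at room temperature, was the read-out. Beforehand, 2,000 cells per well were exposed for 16 hr at 37 °C to 5-fluorouridine together with compound or vehicle.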
IL1B secr inh = qHTS for Inhibitors of Inflammasome Signaling: IL-1-beta AlphaLISA Primary Screen; THP-1 LPS/ATP IL-1B secretion, AlphaLISA, 16 h; hits give low values; activity change, % at 57.5 µM; 360,000 tested, 4.7% active; in the data active = activity change below about -50%; inconclusive = mostly about -30% to -49%
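Secreted IL-1B measured by AlphaLISA bead assay after 16 h compound exposure of THP-1 cells; compounds (final up to 57.5 uM) added 1 h before LPS (250 ng/mL) and ATP (1.25 mM) stimulation; lower signal means less secretion.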
HT1080 IDH1KD tx = qHTS for induction of synthetic lethality in tumor cells producing 2HG: qHTS for the HT-1080-IDH1KD cell line | HT-1080 IDH1 knockdown viability, ATP luminescence, 48 h | 360,000 tested, 2% active | Potency, µM (doses to about 46.1 µM), actives largely listed as cytotoxic | AID 686971, 2013
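% activity derives from luminescence (CellTiter-Glo), normalised to DMSO and no-cell wells. HT-1080-IDH1KD cells, 750/well, had 48 h compound exposure at 37 °C.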
HT1080-NT tox = qHTS for induction of synthetic lethality in tumor cells producing 2HG: qHTS for the HT-1080-NT fibrosarcoma cell line; HT-1080-NT fibrosarcoma viability, CellTiter-Glo ATP luminescence, 48 h; Potency, µM (doses to about 46.1 µM), hits mostly cytotoxic; 360,000 tested, 1.6% active; AID 686970, 2013;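 also: NT is the 2HG producing partner of a matched IDH1 knockdown line; nearly all actives have a fitted effect of over 55% in size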
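HT-1080-NT fibrosarcoma cells (2HG-overproducing), 750 cells/well in RPMI with 5% FBS, dosed after 2 h and incubated 48 h at 37C. CellTiter-Glo luminescence normalized to DMSO and no-cell wells; concentration-response curves fitted and classed.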
TDP1 cell noCPT = qHTS for Inhibitors of human tyrosyl-DNA phosphodiesterase 1 (TDP1): qHTS in cells in absence of CPT; 420,000 tested, 15% active; AID 686978, 2013; Potency, µM (doses to about 46.2 µM), hits mostly inhibitors; DT40 Tdp1-/- hTDP1 cells, no CPT, ATP luminescence, 48 h; also: nearly all actives have a fitted effect of over 55% in size
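Stably hTDP1-transfected Tdp1-null chicken DT40 cells were treated with library compounds minus camptothecin and grown for at least 48 hr at 37 °C, after which cellular ATP was quantified by luminescence.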
Numbers stand for hits; – = inactive; ? = inconclusive; · = no result shown. Unless noted, calls follow the shape of the dose curve; as a rule, active = well fitted curve in the direction sought with a large enough effect; inconclusive = small, poorly fitted or top-dose-only effect, or another doubt; inactive = no such curve, though single readings can be large; an effect the other way counts as inactive or inconclusive.

SMILES	DT40 TDP1 CPT	ELG1 repair inh	IL1B secr inh	HT1080 IDH1KD tx	HT1080-NT tox	TDP1 cell noCPT
Cc1nn(Cc2c(F)c(F)c(F)c(F)c2F)c(C)c1NC(=O)c1nn(C)cc1[N+](=O)[O-]	?	–	–	–	–	–
Cc1ccc(C(=O)OC(C)C(=O)N(C)C2CCCCC2)cc1S(=O)(=O)N1CCCCC1 (stereo unspecified)	?	?	–	–	–	23.1µM
C=CC(C)N1C(=O)S/C(=C\c2ccc(N3CCOCC3)cc2C)C1=O (stereo unspecified)	21µM	?	-77	–	–	13µM
COc1ccc(NC(=S)N(CCCN2CCCC(C)C2)Cc2cccs2)cc1 (stereo unspecified)	?	–	–	–	–	29.1µM
CCOC(=O)c1ccc(NC(=O)Cn2nc3c4ccccc4n(Cc4cccc(F)c4)cc-3c2=O)cc1	–	·	·	·	·	?
C[C@H]1C=C(C(=O)NC2CC2)O[C@@H](OCc2ccc(CO)cc2)C1	–	–	–	–	–	–
O=C(O)Cc1ccc2c(c1)N(S(=O)(=O)c1cccs1)CC(C(=O)O)O2 (stereo unspecified)	–	–	–	–	–	–
O=C1C(Cc2ccc(O)cc2)NC(=S)N1C1CCCCC1 (stereo unspecified)	–	–	–	–	–	–
Cc1ccc(C)c(NC(=O)COC(=O)c2ccc(S(=O)(=O)N3CCCCC3)cc2)c1	–	–	–	–	–	–
Cc1ccc2ncccc2c1	–	–	–	–	–	–
COc1ccc(CCn2c(C)cc3c(c2=O)C(c2ccc4c(c2)OCO4)C(C#N)=C(N)O3)cc1OC (stereo unspecified)	13µM	?	?	?	?	21µM
S=C1CC2CCCC(C2)N1 (stereo unspecified)	–	·	–	–	–	–
O=C(OCC#Cc1c(COC(=O)c2ccccc2)nnn1Cc1ccccc1)c1ccccc1	18µM	–	–	–	–	?
Cc1nc(SCC(=O)N2CCOCC2)c2c3c(sc2n1)CCC3	–	21µM	–	–	–	?
COc1cc2c(-c3cccc(Cl)c3)nc3c(c(C)nn3-c3ccccc3)c2cc1OC	–	·	·	·	·	–
Cc1ccc(S(=O)(=O)Nc2ccc3c(c2)nc(CCN2CCCCC2)n3C)cc1	–	–	-92	?	–	?
Cc1cccc(C)c1NC(=O)C(c1ccccc1)n1c(=O)c(-c2ccco2)nc2ccccc21 (stereo unspecified)	?	·	–	–	–	?
Cc1cccc(-n2c(O)c(C=Nc3cc(O)ccc3C)c3ccccc3c2=O)n1	21µM	–	–	?	?	?
COC(=O)c1ccsc1NC(=O)CN1CCN(c2ncccn2)CC1	–	?	–	–	–	?
CCOC(=O)c1cc(-c2ccccc2)n(Cc2cc(CC)no2)n1	–	–	–	–	–	–
CN(Cc1nc2ccccc2c(=O)[nH]1)C(=O)C1CC(=O)N(c2cccc3ccccc23)C1 (stereo unspecified)	?	–	–	–	–	?
CSc1nc(=NC(C)=O)ss1	?	?	–	–	–	35.5µM
CC(=O)c1ccc(NC(=O)NC2CC(=O)N(c3ccc4c(c3)OCCO4)C2)cc1 (stereo unspecified)	–	–	–	–	–	–
COc1ccc(NC(=O)Cn2c(=O)ccc3cc(S(=O)(=O)N4CCCC4)ccc32)cc1Cl	16µM	·	·	·	·	13µM
CSc1nc(C(=O)N2CCc3c(cnc(C)c3CNC(=O)c3ccc4c(c3)OCO4)C2)cs1	0.13µM	·	·	·	·	0.16µM
SMILES	DT40 TDP1 CPT	ELG1 repair inh	IL1B secr inh	HT1080 IDH1KD tx	HT1080-NT tox	TDP1 cell noCPT
CCc1cccc(OCC(=O)Nc2ccc(S(=O)(=O)Nc3ncccn3)cc2)c1	–	·	·	·	·	–
C[C@@H]1[C@H](c2ccccc2)OCCS(=O)(=O)N1Cc1ccc(Cl)cc1	11µM	·	·	·	·	10µM
COc1ccc(N2CCN(C(=O)c3cnc(N4CCOCC4)c4ccccc34)CC2)cc1	?	·	·	·	·	23.1µM
CC1CCN(S(=O)(=O)c2ccc(C(=O)Nc3ccccn3)cc2)CC1	–	?	–	–	–	?
CCOc1cc(CN2CCSCC2)ccc1O	–	–	–	–	–	?
Fc1cccc(/C=N/NC(=S)Nc2ccccc2Cl)c1	6.5µM	?	–	?	?	2.6µM
O=C(O)c1ccc2c3c(ncnc13)-c1ccccc1C2=O	23.1µM	?	–	?	?	23.1µM
Cc1ccc(S(=O)(=O)c2c(C)cc(C)nc2N2CCCCC2)cc1	23µM	–	–	–	–	18µM
Cc1cccc(NC(=O)COc2ccccc2C(=O)Nc2ccccc2)c1	?	·	·	–	–	?
COc1ccc(S(=O)(=O)N2CCCCCC2)cc1NC(=O)CN1C(=O)NC(C)(c2ccc(C)cc2)C1=O (stereo unspecified)	?	–	–	–	–	?
C[C@H]1COC(=O)[C@@H](CC(=O)OC(C)(C)C)C/C=C\C[C@H](CC(=O)NCCO)C(=O)N1	–	–	–	–	–	–
COc1ccc(C(=O)NCc2ccccc2CN2CCCC2)cc1S(=O)(=O)N1CCOCC1	–	–	–	–	–	–
Oc1cc(CNCc2ccccc2)c(O)cc1CNCc1ccccc1	?	·	–	–	–	13µM
Oc1ccc(C[C@H]2CNC(=S)N2CC2CCCN2C[C@H](Cc2ccc(O)cc2)N2C[C@H](Cc3ccc(O)cc3)N(CC3CCCCCC3)C2=S)cc1 (stereo partly specified)	23.1µM	·	?	?	?	18.4µM
CC(=O)Nc1ccc(O)c(-c2nc3ccccc3s2)c1	–	–	–	–	–	?
CC(C)C(=O)Nc1ccc(NC(=O)c2ccc(COc3ccccc3)cc2)cc1	–	–	–	–	–	–
C/C=C/COC(=O)c1[nH]c2c(c1C)C(=O)CC(c1ccc(N(C)C)cc1)C2 (stereo unspecified)	26µM	?	–	–	–	16µM
